{"source": "PubChem BioAssay (NCATS)", "note": "Several values for one entry are separate records, joined by “and”; a condition that tells them apart may be missing. Identical values can stand only once. Inconclusive results are not listed. Activity calls are given as the source filed them. The call rests on the fitted dose curve."}
{"molecular_target": "Retinoic acid receptor RXR-alpha (Homo sapiens) (UniProt P19793)", "sequence (P19793 whole entry, looked up)": "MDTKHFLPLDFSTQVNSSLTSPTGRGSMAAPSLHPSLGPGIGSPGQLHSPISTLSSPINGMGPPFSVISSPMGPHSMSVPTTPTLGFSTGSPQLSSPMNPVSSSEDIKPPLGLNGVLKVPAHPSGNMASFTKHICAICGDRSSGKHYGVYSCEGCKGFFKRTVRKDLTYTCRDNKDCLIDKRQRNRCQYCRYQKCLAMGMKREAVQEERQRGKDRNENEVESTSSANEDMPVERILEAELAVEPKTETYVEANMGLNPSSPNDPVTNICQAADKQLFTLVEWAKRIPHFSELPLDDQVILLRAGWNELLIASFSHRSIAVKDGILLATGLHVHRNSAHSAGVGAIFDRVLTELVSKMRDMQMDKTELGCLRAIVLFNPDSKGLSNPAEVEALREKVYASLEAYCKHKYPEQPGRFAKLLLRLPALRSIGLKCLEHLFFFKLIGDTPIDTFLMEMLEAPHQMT", "test": "qHTS assay for small molecule agonists of retinoid X receptor alpha signaling (AID 588544);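 further: 0% = DMSO basal wells and 100% = reference agonist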", "conditions": "HEK293T RXRa-UAS-bla, beta-lactamase reporter, 18 h; series mostly up to 76.7 µM; activation: at the top concentration"}
{"smiles": "O=CCCCC=O", "activation": "-10.2% (inactive)"}
{"smiles": "Nc1ccn([C@H]2CS[C@@H](CO)O2)c(=O)n1", "activation": "3.16% (inactive)"}
{"smiles": "O=C(O)CCC(=O)C(=O)O", "activation": "0.0561% (inactive)"}
{"smiles": "O=S(=O)(O)O", "outcome": "inactive"}
{"smiles": "CC(O)CO", "note": "(configuration not stated)", "outcome": "inactive"}
{"smiles": "CCCCC/C=C\\C/C=C\\CCCCCCCC(=O)O", "activation": "-15.6% (inactive)"}
{"smiles": "CCOC(C)=O", "activation": "6.91% (inactive)"}
{"smiles": "CCCCCCCC/C=C\\CCCCCCCC(=O)O", "outcome": "inactive"}
{"smiles": "CC1=CCC(C(C)(C)O)CC1", "note": "(configuration not stated)", "activation": "16.1% (inactive)"}
{"smiles": "CC1=C2[C@@H]([C@H](C)CC[C@H]2/C=C(\\C)C(=O)O)[C@H](O)C1", "activation": "-8.81% (inactive)"}
{"smiles": "O=C(O)CN(CCN(CC(=O)O)CC(=O)O)CC(=O)O", "outcome": "inactive"}
{"smiles": "Cc1ccccc1", "outcome": "inactive"}
{"smiles": "CC(C)=O", "activation": "-3.09% (inactive)"}
{"smiles": "CCCCCCCC(=O)O", "outcome": "inactive"}
{"smiles": "IC(I)I", "activation": "-16.6% (inactive)"}
{"molecular_target": "Thyroid hormone receptor beta (Homo sapiens) (UniProt P10828)", "sequence (P10828 whole entry, looked up)": "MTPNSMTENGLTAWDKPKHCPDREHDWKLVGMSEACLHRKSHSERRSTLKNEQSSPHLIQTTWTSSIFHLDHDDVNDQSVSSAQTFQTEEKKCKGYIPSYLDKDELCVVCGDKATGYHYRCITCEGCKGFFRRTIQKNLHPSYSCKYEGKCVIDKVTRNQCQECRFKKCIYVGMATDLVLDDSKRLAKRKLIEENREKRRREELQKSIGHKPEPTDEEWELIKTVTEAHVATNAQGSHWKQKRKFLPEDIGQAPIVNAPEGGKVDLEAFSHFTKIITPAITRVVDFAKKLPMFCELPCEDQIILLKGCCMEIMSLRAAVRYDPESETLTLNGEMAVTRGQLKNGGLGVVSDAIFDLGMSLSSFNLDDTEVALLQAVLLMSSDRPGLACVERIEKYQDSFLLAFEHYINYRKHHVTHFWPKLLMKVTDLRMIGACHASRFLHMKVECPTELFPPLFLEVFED", "test": "qHTS assay for small molecule agonists of thyroid hormone receptor beta signaling (AID 588545);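 further: 0% = DMSO only and 100% = 10 nM T3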", "conditions": "TR-UAS-bla GripTite HEK 293, beta-lactamase ratio, agonist mode, 18 h, percent of T3 response, DMSO as zero; series mostly up to 76.7 µM; activation: at the top concentration", "outline": "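Efficacy and EC50 values derive from Hill fits of qHTS titration data, normalized to 10 nM T3 and DMSO-only wells. HEK 293 reporter cells were stimulated for 18 hrs at 37 C, with beta-lactamase activity measured by CCF4 fluorescence.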"}
{"smiles": "O=CCCCC=O", "activation": "-7.73% (inactive)"}
{"smiles": "Nc1ccn([C@H]2CS[C@@H](CO)O2)c(=O)n1", "activation": "11.5% (inactive)"}
{"smiles": "CC(C)(C)NC(=O)[C@@H]1C[C@@H]2CCCC[C@@H]2CN1C[C@@H](O)[C@H](Cc1ccccc1)NC(=O)[C@H](CC(N)=O)NC(=O)c1ccc2ccccc2n1", "activation": "8.69% (inactive)"}
{"smiles": "CCOc1ccc2c(c1)C(C)=CC(C)(C)N2", "activation": "4.17% (inactive)"}
{"smiles": "O=C(O)CCC(=O)C(=O)O", "activation": "-4.66% (inactive)"}
{"smiles": "O=S(=O)(O)O", "outcome": "inactive"}
{"smiles": "CC(O)CO", "note": "(configuration not stated)", "outcome": "inactive"}
{"smiles": "CCCCC/C=C\\C/C=C\\CCCCCCCC(=O)O", "outcome": "inactive"}
{"smiles": "CCOC(C)=O", "activation": "-15.4% (inactive)"}
{"smiles": "CCCCCCCC/C=C\\CCCCCCCC(=O)O", "outcome": "inactive"}
{"smiles": "CC1=CCC(C(C)(C)O)CC1", "note": "(configuration not stated)", "activation": "9.3% (inactive)"}
{"smiles": "CC1=C2[C@@H]([C@H](C)CC[C@H]2/C=C(\\C)C(=O)O)[C@H](O)C1", "activation": "4.19% (inactive)"}
{"smiles": "C[C@H]1C[C@H]2[C@@H]3CCC4=CC(=O)C=C[C@]4(C)[C@@]3(F)[C@@H](O)C[C@]2(C)[C@@]1(O)C(=O)CO", "activation": "-8.06% (inactive)"}
{"smiles": "Cc1ccccc1", "outcome": "inactive"}
{"smiles": "CCCCC(CC)COC(=O)CC(C(=O)OCC(CC)CCCC)S(=O)(=O)O", "note": "(configuration not stated)", "activation": "-3.91% (inactive)"}
{"smiles": "CC(C)=O", "activation": "-7.2% (inactive)"}
{"smiles": "CC1=C(/C=C/C(C)=C/C=C/C(C)=C/CO)C(C)(C)CCC1", "outcome": "inactive"}
{"smiles": "CCCCCCCC(=O)O", "outcome": "inactive"}
{"smiles": "IC(I)I", "outcome": "inactive"}
{"test_system": "not listed separately", "test": "qHTS assay for small molecule antagonists of retinoid X receptor alpha signaling (AID 588546);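 further: cells stimulated with 9-cis-retinoic acid as agonist; on the % scale 0 is the no-effect control and ±100 the full control effect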", "conditions": "HEK293T RXRa-UAS-bla, beta-lactamase ratio, antagonist mode; measured here: W530 green channel, cytotoxicity proxy", "outline": "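Beta-lactamase reporter inhibition, read as CCF4 fluorescence ratio (ex 405, em 460/530 nm) after 2 h at RT. HEK293T UAS-bla cells, 2500/well, were stimulated with 9-cis-RA at 500 or 100 nM final alongside test compound for 18 h at 37 C.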"}
{"smiles": "O=CCCCC=O", "max response": "-9.66%"}
{"smiles": "Nc1ccn([C@H]2CS[C@@H](CO)O2)c(=O)n1", "max response": "-4.12%"}
{"smiles": "CC(C)(C)NC(=O)[C@@H]1C[C@@H]2CCCC[C@@H]2CN1C[C@@H](O)[C@H](Cc1ccccc1)NC(=O)[C@H](CC(N)=O)NC(=O)c1ccc2ccccc2n1", "max response": "9.91%"}
{"smiles": "O=C(O)CCC(=O)C(=O)O", "max response": "-14.3%"}
{"smiles": "O=S(=O)(O)O", "max response": "-14.3% and 12.6%"}
{"smiles": "CC(O)CO", "note": "(configuration not stated)", "max response": "-2.37% and -5.47%"}
{"smiles": "CCCCC/C=C\\C/C=C\\CCCCCCCC(=O)O", "max response": "2.1%"}
{"smiles": "CCCCCCCC/C=C\\CCCCCCCC(=O)O", "max response": "-6.26% and -12.6%"}
{"smiles": "CC1=CCC(C(C)(C)O)CC1", "note": "(configuration not stated)", "max response": "1.88%"}
{"smiles": "CC1=C2[C@@H]([C@H](C)CC[C@H]2/C=C(\\C)C(=O)O)[C@H](O)C1", "max response": "6.79%"}
{"smiles": "O=C(O)CN(CCN(CC(=O)O)CC(=O)O)CC(=O)O", "max response": "-5.66% and -2.36%"}
{"smiles": "C[C@H]1C[C@H]2[C@@H]3CCC4=CC(=O)C=C[C@]4(C)[C@@]3(F)[C@@H](O)C[C@]2(C)[C@@]1(O)C(=O)CO", "max response": "8.66%"}
{"smiles": "Cc1ccccc1", "max response": "-4.05% and 9.42%"}
{"smiles": "CC(C)=O", "max response": "9.42%"}
{"smiles": "CC1(C)C(C=C(Cl)Cl)C1C(=O)OCc1cccc(Oc2ccccc2)c1", "note": "(configuration not stated)", "max response": "-5.2% [middle of 4 runs]"}
{"smiles": "CC1=C(/C=C/C(C)=C/C=C/C(C)=C/CO)C(C)(C)CCC1", "max response": "23.5% and 17%"}
{"smiles": "CCCCCCCC(=O)O", "max response": "-6.98% and -8.84%"}
{"smiles": "IC(I)I", "max response": "-9.02% and 2.26%"}
